From the supplement of paper PMC6555819

How the values were obtained:
Assay in all cases: PBM binding z-score (relative to random genomic background probes); higher = stronger binding; sequences stand for … in GC…GCGATTGACAGCGTAGAATGAAGG
[1] = system: PPARg:RXRa DBDmut IVT, anti-RXR (DBD mutation: RXRa K156A/R161A, NR concentration 270 nM, RXRa partner concentration 90 nM)
Method in brief: (§1)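 Custom Agilent 4×180K protein-binding microarrays carried double-stranded probes, each with a 34-nt variable region. These regions held direct-repeat seeds, single-nucleotide variants, half-site ablations and random human genomic background sequences. Ligand-free nuclear receptor dimers were incubated on the arrays for 1 h, antibodies against each partner (one per run) detected binding, and scanned fluorescence was regression-normalized. Binding z-scores take the random background probes as reference.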

[2] = system: PPARg:RXRa IVT, anti-PPARg (NR concentration 270 nM, RXRa partner concentration 90 nM)
Method in brief: as §1

[3] = system: PPARg DBDmut:RXRa IVT, anti-PPARg (DBD mutation: PPARg1 K132A/R137A, NR concentration 270 nM, RXRa partner concentration 90 nM)
Method in brief: as §1

[4] = system: PPARg DBDmut IVT, anti-PPARg (DBD mutation: PPARg1 K132A/R137A, NR concentration 270 nM)
Method in brief: as §1

[5] = system: PPARg homodimer (NR concentration 180 nM)
Method in brief: as §1

[6] = system: PXR:RXRa (NR concentration 270 nM, RXRa partner concentration 90 nM)
Method in brief: as §1

[7] = system: PXR homodimer (NR concentration 270 nM)
Method in brief: as §1

[8] = system: RARa:RXR (NR concentration 270 nM, RXRa partner concentration 90 nM)
Method in brief: as §1

[9] = system: RARa homodimer (NR concentration 270 nM)
Method in brief: as §1

[10] = system: RARb:RXRa (NR concentration 270 nM, RXRa partner concentration 90 nM)
Method in brief: as §1

| Sequence | PBM binding z-score [1] | PBM binding z-score [2] | PBM binding z-score [3] | PBM binding z-score [4] | PBM binding z-score [5] | PBM binding z-score [6] | PBM binding z-score [7] | PBM binding z-score [8] | PBM binding z-score [9] | PBM binding z-score [10] |
| --- | --- | --- | --- | --- | --- | --- | --- | --- | --- | --- |
| ATCTCTAGGTAAAAGCTCAGTGAATCCCGAGGAT | 2.43 | 1.66 | 0.208 | 0.808 | -0.0545 | -0.626 | -0.475 | -0.548 | 0.418 | -0.0301 |
| CCTACTGGGCCCCGAAAGGTCATTGATTCAGTGA | 0.503 | 2.11 | -1.53 | -0.961 | 2.6 | 4.66 | 1.26 | 5.15 | 1.3 | 3.6 |
| TCTTGTAGATCAACAGGAGGTTAAGAAGGATCGA | 1.57 | 0.719 | 0.516 | 0.84 | -0.0308 | 0.778 | -0.0185 | 0.915 | -0.325 | 0.474 |
| CGTCAAAGTTCACGGTAACGTAACAGAAAGCAGC | 0.827 | 2.31 | 0.983 | 0.91 | 2.72 | 4.93 | 2.72 | 4.67 | 1.67 | 5.25 |
| GGAACGAGGGCATTCGAGTTGATAACATGGCGAT | 2.75 | 2.1 | 0.243 | 0.0771 | 0.605 | 4.02 | 1.36 | 0.915 | -0.696 | 1.68 |
| CAAACTAGGGCAAGAGGTCAAAGTCCGCTTCCCG | 6.91 | 7.47 | 1.69 | 0.0985 | 3 | 5.35 | 1.49 | 5.98 | 1.61 | 4.51 |
| CCTCGGAGGAGAGAAGGTCAGAGCTGTCCGCTTT | -0.223 | -0.125 | -1.3 | -1.71 | 0.917 | 1.24 | -0.114 | 1.74 | -0.103 | 2.35 |
| CCAACTAGGTCACGAAAGGTCAAAGTCGAATGAC | 8.35 | 8.54 | 1.23 | 0.869 | 6.09 | 7.02 | 3.52 | 7.39 | 3.62 | 5.63 |
| CGTCCAAGGTCTATGCTAGGTCAGTGAAAGCATT | 0.0727 | 0.505 | -1.49 | -0.699 | 0.128 | 0.421 | -0.113 | 1.03 | 0.289 | 1.62 |
| TCATATAGGTAAATGCTAGGTTAAAGTCCGATCT | 3.88 | 2.47 | 1.36 | 1.02 | 1.14 | 0.98 | 0.768 | 1.29 | 1.88 | 0.735 |
| ACTATTAGTTGAGACGAGGGCAACCCATAGGTTG | 0.0223 | 0.455 | 0.5 | 0.77 | 0.831 | 1.31 | 0.412 | 0.966 | 0.536 | 1.07 |
| ATCTCTAGGTAAAGTTAGTTCAGTGAATGCAAAT | 2.54 | 2.3 | 1.03 | 0.811 | 1.08 | 1.65 | 1.25 | 1.12 | 0.947 | 0.74 |
| CCTACTGGACCAAAAAGGTCATTGATGCCGATAA | 1.82 | 2.46 | -0.0112 | -0.226 | 4.04 | 4.77 | 2.35 | 5.09 | 3.15 | 3.96 |
| TCTTGTAGATCAAAAGTTAAGAAAGCCGAAGCCT | 1.79 | 0.791 | 1.09 | 0.787 | -0.327 | 0.243 | -0.268 | 0.155 | -0.386 | -0.12 |
| CGTCCAAGGTCAGAGAGGTCCGTGAATGCCGAGT | 2.12 | 2.18 | -0.282 | -0.705 | 1.61 | 3.03 | 1.11 | 2.98 | 0.291 | 4.67 |
| ATATGTAGGTTAGCAGGGGTCATTCAGACTAGGC | 6.72 | 6.32 | 3.05 | 2.47 | 4.78 | 6.38 | 2.6 | 6.55 | 2.44 | 3.5 |
| CCTAGCAGCCCAGGGTCACTCAAGCATTTCGCTT | -0.614 | 0.169 | -1.11 | -1.49 | 1.2 | 2.56 | 0.192 | 3.27 | 0.00809 | 2.4 |
| TCATATAGGTAAATGCTAGGTGGAAGTCCGATCT | 3.98 | 2.01 | 1.68 | 0.774 | 0.237 | 0.234 | 0.0145 | 0.241 | 0.904 | 0.253 |
| ACTAGCAGGCCAAGTTTGGGTCACTCCAACAAAG | 0.7 | 1.34 | -0.265 | -0.469 | 0.235 | 0.603 | -0.498 | 1.4 | -0.0686 | 1.74 |
| TGTCCAAGTTCAAAGGTAACGTAAGTATCCACAC | -0.319 | 1.81 | 1.26 | 1.32 | 1.85 | 4.87 | 3.45 | 5.04 | 0.541 | 3.42 |
| CCGAGTAGGTTACGGGGCATTCAGGCAACGGTGA | 3.97 | 4.11 | -0.288 | -0.815 | 0.551 | 0.0878 | -0.35 | 0.636 | -0.584 | 1.5 |
| TCGAGTAGGTTACCAATGGGTCATTCAGCTTTCT | 3.45 | 2.82 | 0.364 | -0.28 | 1.39 | 1.88 | -0.563 | 2.5 | -0.538 | 1.77 |

| Sequence | PBM binding z-score [1] | PBM binding z-score [2] | PBM binding z-score [3] | PBM binding z-score [4] | PBM binding z-score [5] | PBM binding z-score [6] | PBM binding z-score [7] | PBM binding z-score [8] | PBM binding z-score [9] | PBM binding z-score [10] |
| --- | --- | --- | --- | --- | --- | --- | --- | --- | --- | --- |
| ACTATTAGTTGAGATGAGGGCAACCGATAGGTTG | 0.105 | 0.33 | 1.25 | 0.632 | 0.972 | 1.35 | 0.727 | 0.676 | 1.33 | 1.22 |
| CAAACTAGGTCACGCAAGGTCAAAGTCGAATGAC | 8.48 | 9.3 | 4.39 | 5.78 | 5.5 | 7.23 | 3.2 | 6.68 | 4.04 | 5.5 |
| ACTAGCAGGCCAAGGGTCACTCCAGATTAGTCCG | 1.08 | 3.57 | -0.0917 | -0.469 | 1.44 | 2.68 | 0.019 | 3.79 | 0.278 | 3.42 |
| CTCGAAAGGTCGTGCTCAGGTGCGTATACCAAAC | 0.285 | 1.52 | 0.6 | 0.566 | 0.856 | 3.09 | 0.43 | 3.46 | -0.163 | 3.75 |
| GCATATAGGTTATACAAGGTGAAAGTCCGATTGT | 4.93 | 4.04 | 0.859 | 0.875 | 1.26 | 2.26 | 0.302 | 2.49 | 0.937 | 1.6 |
| CAAACTAGGTCAACGGTCAAAGTCGAGCCAACCA | 8.71 | 9.01 | 1.94 | 3.3 | 2.91 | 2.17 | 0.267 | 3.71 | 0.962 | 4.51 |
| CCTACTGGGCCATTCAGAGGTCATTGGTCATATG | 3.85 | 4.26 | -0.0478 | 0.266 | 1.61 | 4.57 | 2.34 | 4.46 | 0.727 | 3.03 |
| CTCGAAAGGTCGTGCTCAGGTGAGTGTACCAAAC | 1.29 | 1.94 | -0.0151 | 0.438 | 1.83 | 3.52 | 0.0812 | 4.32 | 0.202 | 4.01 |
| CCTACTGGGCCAAACAGGTCATTGATGCCGATAA | 4.31 | 3.92 | 0.0161 | -0.301 | 1.42 | 1.37 | 0.801 | 1.71 | 0.102 | 1.68 |
| ACTATAAGTTGACTTAGGGCAACCGATACGACGC | -0.174 | 0.419 | 0.924 | 0.648 | 0.0162 | 0.385 | 0.624 | 0.604 | 0.56 | 1.2 |
| CGAACTAGGTCATTGACAGGACAGTGAGTAGTAA | 8.17 | 8.32 | 0.587 | 2.61 | 1.63 | 1.38 | 0.241 | 2.09 | 0.277 | 3.6 |
| TCTAGTTGGTCACGGAGTTCACACACGACGGGTA | 2.4 | 2.92 | 1.45 | 0.822 | 1.92 | 4.53 | 3.62 | 2.15 | 0.649 | 2.87 |
| CCTACCGGGCCACGAAAGGTCATTGATTCAGTGA | 0.938 | 2.28 | -0.376 | -1.2 | 2.6 | 5.44 | 2.13 | 5.36 | 0.144 | 4.07 |
| TCTAGATGGTCACGGAGGTCACACACGACGGGTA | 2.1 | 3.58 | 1.44 | 1.08 | 4.17 | 4.87 | 2.07 | 5.06 | 1.56 | 3.9 |
| GCTTACGGGTCAAAGGCTATAGCATGAATAGAAT | 3.78 | 4.33 | 0.463 | 0.898 | 1.36 | 3.22 | 0.0124 | 4.4 | -0.0609 | 3.69 |
| GCTTGTAGATCAAGGTTAGGAAAGACTAAGCTAA | 1.45 | 0.637 | -0.619 | 0.0428 | -0.189 | -0.276 | -0.422 | -0.0199 | -0.3 | 0.336 |
| CAAACTAGGTCAAACGTCAAAGTCGAGCCAACCA | 8.33 | 8.65 | 4.47 | 4.15 | 2.05 | 2.38 | 0.241 | 3.65 | 0.354 | 4.21 |
| AGAATGAGGTTAAGATCATGGAAACAGAATACAT | 2.36 | 2.7 | 1.78 | 1.04 | 0.572 | 1.24 | 0.274 | 1.79 | 0.586 | 1.68 |
| GCATATAGGTAACACAAGGTGAAAGTCCGATTGT | 5.29 | 4.7 | 0.827 | 0.927 | 0.275 | 0.74 | -0.11 | 1.25 | 0.102 | 0.856 |
| CAAACTAGGTCACAGATGTCAAAGTCCGTGCGTA | 8.74 | 8.85 | 3.45 | 2.75 | 2.09 | 2.47 | 0.19 | 3.24 | 1.17 | 4.17 |
| CCTCCAAGGTCAGCAGGTCAGTGAAAGCGACGTG | 2.44 | 3.16 | -0.182 | -1.13 | 2.56 | 3.13 | 0.806 | 4.32 | 0.668 | 5.41 |
| TGTCGGAGGACACGAAAGGTCAGAGCTCGACATC | -0.0424 | 1.74 | 0.729 | -0.228 | 2.53 | 4.04 | 0.82 | 4.12 | 1.52 | 4.31 |
